Reference: PubChem BioAssay (EPA / NIEHS)
Inconclusive results are not listed. Activity calls are given as the source filed them. The calls were made as follows, unless noted: active = hit-call score of the fitted dose curve at least 0.9, where 1 is the maximum; inconclusive = response in the unintended direction; inactive = score below 0.9.

How the values were obtained:
[1] = ATG_TCF_b_cat_CIS: Attagene CIS-FACTORIAL HepG2 Assay for human T-Cell-Factor with beta-catenin (TCF/b-cat) (AID 2282965; active = hit-call score of the fitted dose curve at least 0.9, where 1 is the maximum; inactive = score below 0.9); details: HepG2 TCF/beta-catenin cis-reporter transcription, actives raise or lower the signal
Method in brief: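 Endogenous TCF/LEF activity read as reporter transcript level via RT-PCR and capillary electrophoresis fluorescence in transfected HepG2, 24 h exposure; gain or loss of signal fitted against DMSO controls.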

[2] = ATG_TAL_CIS: Attagene CIS-FACTORIAL HepG2 Assay for human TAL Basal Promoter (AID 2282966; active = hit-call score of the fitted dose curve at least 0.9, where 1 is the maximum; inactive = score below 0.9;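 also: background control endpoint measuring basal TAL promoter reporter mRNA not a specific factor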); details: HepG2 Attagene cis-factorial TAL promoter reporter; actives raise or lower the signal
Method in brief: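 After 24 hours of chemical exposure, transfected HepG2 cells yielded RNA that was converted to 6-FAM-labelled, HpaI-digested reporter fragments for capillary electrophoresis. Values derive from bidirectional fitting against DMSO controls.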

[3] = ATG_TGFb_CIS: Attagene CIS-FACTORIAL HepG2 Assay for human Transforming Growth Factor (TGF) (AID 2282967; active = hit-call score of the fitted dose curve at least 0.9, where 1 is the maximum; inactive = score below 0.9); details: HepG2 Attagene CIS TGFb reporter, mRNA transcription; actives raise or lower the signal
Method in brief: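 HepG2 cells transiently transfected with cis-promoter-driven multiplexed reporter units; 24 h compound exposure. Reporter mRNA measured by RT-PCR, 6-FAM labeling, HpaI digestion and capillary electrophoresis; bidirectional fit versus DMSO baseline.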

[4] = ATG_VDRE_CIS: Attagene CIS-FACTORIAL HepG2 Assay for human Vitamin D Receptor Element (VDRE) (AID 2282968; active = hit-call score of the fitted dose curve at least 0.9, where 1 is the maximum; inactive = score below 0.9); details: HepG2 VDRE cis-reporter transcription, actives raise or lower the signal
Method in brief: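 Measures endogenous factor activity through cis-element-driven reporter transcripts in transiently transfected HepG2. Cells are treated 24 h; reporter mRNA is quantified by RT-PCR and capillary electrophoresis; fitting is bidirectional.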

[5] = molecular target: Nuclear receptor subfamily 1 group I member 3 (Homo sapiens) (UniProt Q14994); experiment: ATG_CAR_TRANS: Attagene TRANS-FACTORIAL HepG2 Assay for human Constitutive Androstane Receptor (CAR) (AID 2282969); details: HepG2 Attagene TRANS-FACTORIAL CAR reporter;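 also: activators raise reporter mRNA above DMSO so AC50 marks induction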
Sequence of Nuclear receptor subfamily 1 group I member 3 (Homo sapiens) (Q14994 whole entry, looked up, the tested form may be a part): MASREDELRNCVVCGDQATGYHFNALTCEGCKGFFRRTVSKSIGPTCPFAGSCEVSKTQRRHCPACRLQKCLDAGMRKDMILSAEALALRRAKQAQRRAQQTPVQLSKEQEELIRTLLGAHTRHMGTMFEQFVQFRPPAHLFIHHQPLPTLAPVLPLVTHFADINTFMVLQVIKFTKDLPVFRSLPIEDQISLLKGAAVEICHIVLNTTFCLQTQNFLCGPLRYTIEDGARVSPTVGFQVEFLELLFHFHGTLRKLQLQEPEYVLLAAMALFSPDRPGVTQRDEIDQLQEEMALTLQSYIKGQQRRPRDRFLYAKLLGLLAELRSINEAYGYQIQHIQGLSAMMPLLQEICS
Method in brief: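 Signal is reporter mRNA induction relative to DMSO, measured 24 h after dosing by RT-PCR with fluorescent primer extension and capillary electrophoresis. Human HepG2 liver cells carried transiently transfected chimeric NR-Gal4/GAL4-UAS reporter constructs.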

[6] = molecular target: Estrogen receptor (Homo sapiens) (UniProt P03372); experiment: ATG_ERa_TRANS: Attagene TRANS-FACTORIAL HepG2 Assay for human Estrogen Receptor alpha (ERa) (AID 2282970); details: HepG2 Attagene TRANS ERa GAL4 reporter, mRNA
Sequence of Estrogen receptor (Homo sapiens) (P03372 whole entry, looked up, the tested form may be a part): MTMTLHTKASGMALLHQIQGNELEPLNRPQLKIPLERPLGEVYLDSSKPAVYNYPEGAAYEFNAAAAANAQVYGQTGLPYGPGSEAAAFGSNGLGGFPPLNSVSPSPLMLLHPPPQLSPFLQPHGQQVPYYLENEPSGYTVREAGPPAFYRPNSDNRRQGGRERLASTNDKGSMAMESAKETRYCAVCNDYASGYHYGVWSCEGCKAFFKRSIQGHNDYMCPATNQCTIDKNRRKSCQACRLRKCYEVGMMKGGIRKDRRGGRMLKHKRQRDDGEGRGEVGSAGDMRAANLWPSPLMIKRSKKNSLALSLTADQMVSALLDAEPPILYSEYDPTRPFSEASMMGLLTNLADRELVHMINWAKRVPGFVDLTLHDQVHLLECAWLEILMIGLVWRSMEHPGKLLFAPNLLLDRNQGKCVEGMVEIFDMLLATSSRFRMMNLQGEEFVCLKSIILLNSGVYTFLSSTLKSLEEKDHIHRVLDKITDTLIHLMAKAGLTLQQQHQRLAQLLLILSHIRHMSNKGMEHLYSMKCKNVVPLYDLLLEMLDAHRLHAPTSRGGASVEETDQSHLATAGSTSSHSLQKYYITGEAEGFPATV
Method in brief: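 Liver-derived HepG2 cells expressing chimeric nuclear receptor-Gal4 proteins from transient transfection were exposed for 24 hours. Gain of reporter mRNA signal versus DMSO, read by capillary electrophoresis of FAM-labelled PCR products, was recorded.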

[7] = molecular target: Steroid hormone receptor ERR1 (Homo sapiens) (UniProt P11474); experiment: ATG_ERRa_TRANS: Attagene TRANS-FACTORIAL HepG2 Assay for human Estrogen-Related Receptor alpha (ERRa) (AID 2282971); details: HepG2 Attagene TRANS reporter, ERRa transactivation
Method in brief: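 Reporter transcript induction was quantified by RT-PCR and capillary electrophoresis of FAM-labelled, HpaI-cut products after 24 h treatment of HepG2 cells carrying transiently transfected GAL4-UAS reporter units and an exogenous ERRa-Gal4 fusion; activity scored as increase over DMSO.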

[8] = ATG_M_19_TRANS: Attagene TRANS-FACTORIAL HepG2 Assay for M19 Transcription Factor (Internal Marker) (AID 2282974); details: HepG2 Attagene TRANS-FACTORIAL M19 internal marker reporter
Method in brief: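 HepG2 cells transiently transfected with multiple GAL4-UAS reporter transcription units were exposed to chemicals for 24 h. Reporter mRNA was read by RT-PCR, 6-FAM primer extension, HpaI digestion and capillary electrophoresis; gain of signal fitted relative to DMSO.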

[9] = ATG_GAL4_TRANS: Attagene TRANS-FACTORIAL HepG2 Assay for GAL4 (Internal Marker) (AID 2282976); details: HepG2 Attagene TRANS GAL4 internal marker reporter
Method in brief: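 First, HepG2 cells were transfected with reporter units under GAL4-UAS control. Next, they were treated with chemical for 24 h. Finally, RNA was reverse-transcribed, PCR-amplified, FAM-labelled and resolved by capillary electrophoresis, with induction scored against DMSO.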

[10] = molecular target: Hepatocyte nuclear factor 4-alpha (Homo sapiens) (UniProt P41235); experiment: ATG_HNF4a_TRANS: Attagene TRANS-FACTORIAL HepG2 Assay for human Hepatocyte Nuclear Factor 4 alpha (HNF4a) (AID 2282982); details: HepG2 HNF4a transactivation reporter, mRNA readout
Sequence of Hepatocyte nuclear factor 4-alpha (Homo sapiens) (P41235 whole entry, looked up): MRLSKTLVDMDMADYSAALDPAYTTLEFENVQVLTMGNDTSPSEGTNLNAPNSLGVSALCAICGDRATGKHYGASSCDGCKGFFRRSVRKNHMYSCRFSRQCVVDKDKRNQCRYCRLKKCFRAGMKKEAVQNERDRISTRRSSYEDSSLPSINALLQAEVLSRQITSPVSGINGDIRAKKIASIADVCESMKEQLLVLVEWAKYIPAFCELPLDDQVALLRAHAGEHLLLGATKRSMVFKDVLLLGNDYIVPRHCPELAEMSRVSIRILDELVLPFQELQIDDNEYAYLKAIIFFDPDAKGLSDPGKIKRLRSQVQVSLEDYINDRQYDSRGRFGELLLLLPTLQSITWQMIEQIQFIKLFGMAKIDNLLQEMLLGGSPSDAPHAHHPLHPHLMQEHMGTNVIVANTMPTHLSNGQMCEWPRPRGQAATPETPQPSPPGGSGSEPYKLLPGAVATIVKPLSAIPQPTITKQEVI
Method in brief: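 Multiplexed reporter assay: transfected HepG2, 24 h exposure, total RNA → oligo(dT) RT → PCR → 6-FAM extension → HpaI digest → CE fluorescence. DMSO = negative control.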

[11] = ATG_M_32_TRANS: Attagene TRANS-FACTORIAL HepG2 Assay for M32 Transcription Factor (Internal Marker) (AID 2282984); details: HepG2 Attagene TRANS M32 internal marker reporter;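 also: transcript level of a background control reporter unit measured by RT-PCR and capillary electrophoresis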
Method in brief: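 Cell-based TRANS-format assay in HepG2: exogenous chimeric GAL4 reporter units transiently expressed, compounds applied 24 h. Reporter mRNA detected by RT-PCR plus capillary electrophoresis; this readout is an internal background marker.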

[12] = molecular target: Transcriptional activator Myb (Homo sapiens) (UniProt P10242); experiment: ATG_Myb_CIS: Attagene CIS-FACTORIAL HepG2 Assay for human Myeloblastosis (Myb) Proto-Oncogene Transcription Factor (AID 2282986; active = hit-call score of the fitted dose curve at least 0.9, where 1 is the maximum; inactive = score below 0.9); details: HepG2 Attagene CIS-FACTORIAL Myb reporter transcription; actives raise or lower the signal
Sequence of Transcriptional activator Myb (Homo sapiens) (P10242 whole entry, looked up): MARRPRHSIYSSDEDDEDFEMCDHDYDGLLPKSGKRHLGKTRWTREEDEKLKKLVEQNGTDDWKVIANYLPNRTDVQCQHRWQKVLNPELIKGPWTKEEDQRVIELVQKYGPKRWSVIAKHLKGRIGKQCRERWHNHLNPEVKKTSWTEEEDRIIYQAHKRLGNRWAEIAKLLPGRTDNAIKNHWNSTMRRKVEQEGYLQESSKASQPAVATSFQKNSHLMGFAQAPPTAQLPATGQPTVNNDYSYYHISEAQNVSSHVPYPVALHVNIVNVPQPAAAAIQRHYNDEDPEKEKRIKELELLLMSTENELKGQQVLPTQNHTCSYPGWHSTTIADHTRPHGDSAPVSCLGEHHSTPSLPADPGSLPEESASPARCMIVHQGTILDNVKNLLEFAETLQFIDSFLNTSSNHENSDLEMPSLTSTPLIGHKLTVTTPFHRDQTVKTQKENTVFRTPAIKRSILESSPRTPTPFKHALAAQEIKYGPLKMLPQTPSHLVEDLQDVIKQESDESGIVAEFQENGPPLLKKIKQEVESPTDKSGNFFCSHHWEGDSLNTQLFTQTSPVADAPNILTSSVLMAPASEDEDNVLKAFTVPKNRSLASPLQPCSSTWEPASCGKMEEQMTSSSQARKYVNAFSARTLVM
Method in brief: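 HepG2 cells were transiently transfected with cis-regulated multiple reporter transcription units reflecting endogenous Myb activity, then exposed to compound for 24 hours. Reporter mRNA was measured by RT-PCR with capillary electrophoresis; bidirectional fitting versus DMSO baseline.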

[13] = molecular target: X-box-binding protein 1 (Homo sapiens) (UniProt P17861); experiment: ATG_Xbp1_CIS: Attagene CIS-FACTORIAL HepG2 Assay for human X-box Binding Protein 1 (XBP1) (AID 2282972; active = hit-call score of the fitted dose curve at least 0.9, where 1 is the maximum; inactive = score below 0.9); details: HepG2 XBP1 cis-element reporter, Attagene multiplex; actives raise or lower the signal
Sequence of X-box-binding protein 1 (Homo sapiens) (P17861 whole entry, looked up): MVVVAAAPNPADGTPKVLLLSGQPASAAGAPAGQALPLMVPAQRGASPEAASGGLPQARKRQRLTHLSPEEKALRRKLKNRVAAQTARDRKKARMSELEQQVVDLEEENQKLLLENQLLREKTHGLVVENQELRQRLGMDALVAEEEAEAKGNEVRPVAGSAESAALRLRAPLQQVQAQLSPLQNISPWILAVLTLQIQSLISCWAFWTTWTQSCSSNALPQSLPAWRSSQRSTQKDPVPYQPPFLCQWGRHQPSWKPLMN
Method in brief: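 Human hepatoma HepG2, cis-element reporter system, 24 h treatment; mRNA quantified by RT-PCR/CE fluorescence; fit relative to DMSO.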

[14] = molecular target: Estrogen-related receptor gamma (Homo sapiens) (UniProt P62508); experiment: ATG_ERRg_TRANS: Attagene TRANS-FACTORIAL HepG2 Assay for human Estrogen-Related Receptor gamma (ERRg) (AID 2282977); details: HepG2 Attagene TRANS reporter, ERRg transactivation;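 also: hits increase reporter signal over DMSO so potencies reflect activators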
Sequence of Estrogen-related receptor gamma (Homo sapiens) (P62508 whole entry, looked up, the tested form may be a part): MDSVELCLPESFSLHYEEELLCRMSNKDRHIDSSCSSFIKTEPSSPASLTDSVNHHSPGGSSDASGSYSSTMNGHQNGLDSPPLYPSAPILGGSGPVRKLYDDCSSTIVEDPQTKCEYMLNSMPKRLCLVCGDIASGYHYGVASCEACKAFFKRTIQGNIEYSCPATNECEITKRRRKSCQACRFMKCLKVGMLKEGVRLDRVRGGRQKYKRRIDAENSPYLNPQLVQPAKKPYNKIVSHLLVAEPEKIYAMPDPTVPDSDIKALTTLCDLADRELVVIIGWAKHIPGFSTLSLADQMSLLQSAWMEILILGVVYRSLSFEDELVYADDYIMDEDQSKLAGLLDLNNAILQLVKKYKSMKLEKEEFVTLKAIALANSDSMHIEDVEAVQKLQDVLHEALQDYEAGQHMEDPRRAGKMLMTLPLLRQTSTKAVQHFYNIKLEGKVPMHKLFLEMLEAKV
Method in brief: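 Readout: fluorescent reporter-mRNA fragments resolved by capillary electrophoresis after RT-PCR and HpaI cut. Cells: transiently transfected HepG2 carrying GAL4-UAS reporters driven by exogenous NR-Gal4 chimeras, dosed 24 h. Activity fitted upward relative to DMSO baseline.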

[15] = molecular target: Glucocorticoid receptor (Homo sapiens) (UniProt P04150); experiment: ATG_GR_TRANS: Attagene TRANS-FACTORIAL HepG2 Assay for human Glucocorticoid Receptor (GR) (AID 2282978); details: HepG2 Attagene TRANS GR reporter, mRNA transcription;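 also: activators score as hits since higher reporter transcript over DMSO is fitted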
Sequence of Glucocorticoid receptor (Homo sapiens) (P04150 whole entry, looked up, the tested form may be a part): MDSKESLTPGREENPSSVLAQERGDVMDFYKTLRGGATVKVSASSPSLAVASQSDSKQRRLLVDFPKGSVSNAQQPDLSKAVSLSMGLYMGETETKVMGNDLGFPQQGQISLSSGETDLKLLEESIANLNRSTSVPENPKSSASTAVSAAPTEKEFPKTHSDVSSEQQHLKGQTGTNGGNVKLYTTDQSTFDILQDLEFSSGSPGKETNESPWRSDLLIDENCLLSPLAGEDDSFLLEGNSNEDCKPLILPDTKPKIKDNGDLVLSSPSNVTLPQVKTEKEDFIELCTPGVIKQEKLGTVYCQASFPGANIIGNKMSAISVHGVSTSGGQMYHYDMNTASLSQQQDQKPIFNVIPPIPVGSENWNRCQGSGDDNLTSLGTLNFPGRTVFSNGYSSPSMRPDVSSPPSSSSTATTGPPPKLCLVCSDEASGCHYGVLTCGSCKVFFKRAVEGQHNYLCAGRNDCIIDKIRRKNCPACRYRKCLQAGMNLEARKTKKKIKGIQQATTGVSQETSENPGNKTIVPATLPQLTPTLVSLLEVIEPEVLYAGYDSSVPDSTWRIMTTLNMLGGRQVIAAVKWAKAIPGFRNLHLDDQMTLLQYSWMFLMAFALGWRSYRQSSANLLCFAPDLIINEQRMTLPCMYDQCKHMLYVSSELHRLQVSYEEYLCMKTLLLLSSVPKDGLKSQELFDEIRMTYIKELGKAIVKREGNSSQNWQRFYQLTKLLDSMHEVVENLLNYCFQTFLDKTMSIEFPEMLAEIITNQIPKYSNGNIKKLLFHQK
Method in brief: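 HepG2 cells transiently transfected with multiplexed reporter units in which chimeric NR-GAL4 proteins drive GAL4-UAS reporters; 24 h compound exposure. Reporter mRNA measured by RT-PCR, 6-FAM labelling, HpaI digestion and capillary electrophoresis; gain-of-signal fitted versus DMSO.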

[16] = molecular target: Oxysterols receptor LXR-beta (Homo sapiens) (UniProt P55055); experiment: ATG_LXRb_TRANS: Attagene TRANS-FACTORIAL HepG2 Assay for human Liver X Receptor beta (LXRb) (AID 2282981); details: HepG2 Attagene TRANS GAL4-LXRb reporter, mRNA
Sequence of Oxysterols receptor LXR-beta (Homo sapiens) (P55055 whole entry, looked up, the tested form may be a part): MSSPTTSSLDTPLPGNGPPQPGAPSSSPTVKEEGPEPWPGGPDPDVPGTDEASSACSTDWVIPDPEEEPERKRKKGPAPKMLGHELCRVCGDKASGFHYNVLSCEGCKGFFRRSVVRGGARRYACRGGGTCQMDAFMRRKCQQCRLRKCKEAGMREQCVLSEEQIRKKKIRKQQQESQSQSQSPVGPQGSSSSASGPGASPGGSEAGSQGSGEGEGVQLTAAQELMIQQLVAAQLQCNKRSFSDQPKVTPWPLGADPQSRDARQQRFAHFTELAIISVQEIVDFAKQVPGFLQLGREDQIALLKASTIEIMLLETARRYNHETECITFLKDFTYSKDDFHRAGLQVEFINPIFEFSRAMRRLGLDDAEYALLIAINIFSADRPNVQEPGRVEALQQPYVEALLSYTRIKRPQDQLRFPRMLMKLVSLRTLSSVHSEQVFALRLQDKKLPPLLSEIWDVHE
Method in brief: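 After 24 h of chemical treatment, transfected HepG2 cells yield total RNA; reporter cDNA is PCR-amplified, FAM-labelled, HpaI-cut and run on capillary electrophoresis. Signal reflects chimeric LXRb-Gal4 activity on GAL4-UAS reporters.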

[17] = ATG_M_06_TRANS: Attagene TRANS-FACTORIAL HepG2 Assay for M06 Transcription Factor (Internal Marker) (AID 2282983); details: HepG2 Attagene TRANS M06 internal marker reporter
Method in brief: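 Background control endpoint: reporter mRNA from transiently transfected HepG2 after 24 h dosing, detected by RT-PCR with capillary electrophoresis fluorescence. Analysed for gain versus DMSO.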

[18] = molecular target: Oxysterols receptor LXR-alpha (Homo sapiens) (UniProt Q13133); experiment: ATG_LXRa_TRANS: Attagene TRANS-FACTORIAL HepG2 Assay for human Liver X Receptor alpha (LXRa) (AID 2282980); details: HepG2 Attagene TRANS reporter, LXRa transactivation
Sequence of Oxysterols receptor LXR-alpha (Homo sapiens) (Q13133 whole entry, looked up, the tested form may be a part): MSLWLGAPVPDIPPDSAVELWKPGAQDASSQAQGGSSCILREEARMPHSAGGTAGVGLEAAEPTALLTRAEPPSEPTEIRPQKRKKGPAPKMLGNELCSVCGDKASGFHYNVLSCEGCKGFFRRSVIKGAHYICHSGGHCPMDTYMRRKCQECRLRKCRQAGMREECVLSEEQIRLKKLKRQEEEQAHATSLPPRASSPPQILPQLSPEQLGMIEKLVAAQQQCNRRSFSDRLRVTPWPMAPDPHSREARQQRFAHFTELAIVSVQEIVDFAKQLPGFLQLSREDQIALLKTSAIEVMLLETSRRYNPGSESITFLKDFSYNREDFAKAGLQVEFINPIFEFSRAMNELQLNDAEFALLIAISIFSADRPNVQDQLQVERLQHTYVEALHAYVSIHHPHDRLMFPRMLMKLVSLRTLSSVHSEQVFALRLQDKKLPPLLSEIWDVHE
Method in brief: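 Transfect HepG2 with GAL4-UAS multiplex reporter constructs (TRANS format, chimeric receptor-GAL4); treat 24 h; extract RNA, reverse-transcribe, PCR-amplify, FAM-label, HpaI-digest; resolve fragments by capillary electrophoresis. Upward response vs DMSO.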

[19] = molecular target: Bile acid receptor (Homo sapiens) (UniProt Q96RI1); experiment: ATG_FXR_TRANS: Attagene TRANS-FACTORIAL HepG2 Assay for Farnesoid X Receptor (FXR) (AID 2282979); details: HepG2 Attagene TRANS FXR-GAL4 reporter transcription;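 also: hits raise reporter mRNA above DMSO so AC50 marks FXR activation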
Sequence of Bile acid receptor (Homo sapiens) (Q96RI1 whole entry, looked up, the tested form may be a part): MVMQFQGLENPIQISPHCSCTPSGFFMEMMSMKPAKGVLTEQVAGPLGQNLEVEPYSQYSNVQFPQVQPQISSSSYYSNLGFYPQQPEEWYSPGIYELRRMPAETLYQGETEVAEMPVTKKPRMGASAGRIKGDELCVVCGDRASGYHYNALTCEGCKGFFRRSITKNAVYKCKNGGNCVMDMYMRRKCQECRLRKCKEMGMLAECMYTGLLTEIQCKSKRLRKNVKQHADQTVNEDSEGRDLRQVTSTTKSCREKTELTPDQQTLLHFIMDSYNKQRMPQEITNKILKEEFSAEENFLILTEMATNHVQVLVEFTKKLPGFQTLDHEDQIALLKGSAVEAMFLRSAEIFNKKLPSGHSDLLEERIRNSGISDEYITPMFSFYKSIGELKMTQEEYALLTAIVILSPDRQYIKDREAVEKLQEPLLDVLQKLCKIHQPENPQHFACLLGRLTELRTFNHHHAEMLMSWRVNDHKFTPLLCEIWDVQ
Method in brief: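 Transient transfection of HepG2 with multiplexed GAL4-UAS reporter units; exogenous FXR-GAL4 chimera. Dose 24 h → TriZol RNA → oligo(dT) RT → PCR, 6-FAM primer extension, HpaI cut → CE. Gain vs DMSO.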

[20] = molecular target: Nuclear receptor subfamily 4 group A member 2 (Homo sapiens) (UniProt P43354); experiment: ATG_NURR1_TRANS: Attagene TRANS-FACTORIAL HepG2 Assay for human Nuclear Receptor Related Protein 1 (NURR1) (AID 2282985); details: HepG2 Attagene TRANS reporter, mRNA readout
Method in brief: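 Measures transcriptional activation by an exogenous NR-Gal4 chimera in transfected HepG2 liver cells. After 24 h, reporter RNA is reverse-transcribed, amplified and resolved by capillary electrophoresis; DMSO defines baseline.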

Measured: AC50

CC/C=C\CCOC(=O)c1ccccc1O
not listed: [13] | [14] | [15] | [16] | [17] | [18] | [19] | [20]
inactive: all other assays above

c1ccc2cnccc2c1
not listed: [5] | [10] | [11] | [18] | [19] | [20]
inactive: all other assays above

CC(=O)OC1CCCCC1C(C)(C)C (configuration not stated)
inactive: [1] | [2] | [3] | [4] | [5] | [6] | [13] | [8] | [9] | [15]

N#Cc1ccc(C2CCCc3cncn32)cc1 (configuration not stated)
active: [6] 25.8 µM
not listed: [7] | [9] | [14] | [15] | [16] | [19] | [20]
inactive: all other assays above

CC(=O)OCC=C(C)C
not listed: [6] | [7] | [11] | [12] | [14] | [16] | [19] | [20]
inactive: all other assays above

CCCC(CC)c1ccccc1 (configuration not stated)
inactive: [1] | [2] | [3] | [4] | [13] | [8] | [15] | [18] | [12]
active: [6] 55.3 µM

C=CC(C)(O)CC/C=C(\C)CC (configuration not stated)
active: [6] 30.3 µM
not listed: [5] | [7] | [9] | [10] | [14] | [17] | [19] | [20]
inactive: all other assays above

CCCCCCOC(=O)CCCCC(=O)OCCCCCC
inactive: [1] | [2] | [3] | [4] | [6] | [7] | [14] | [19] | [16] | [17] | [12]

CC(=O)c1ccccc1O
not listed: [5] | [7] | [9] | [10] | [14] | [15] | [17] | [20]
inactive: all other assays above

COc1ccc(C(=O)/C(Br)=C\C(=O)O)cc1
active: [4] 35.7 µM
not listed: [5] | [8] | [9] | [11] | [15] | [18]
inactive: all other assays above

CC(C)c1cc(C(C)C)cc(C(C)C)c1
inactive: [2] | [3] | [13] | [8] | [15] | [18] | [16] | [11]
active: [1] 169 µM | [4] 100 µM | [6] 58.9 µM | [20] 7.9 µM
